# Measurements reported in the supplement of paper PMC8728848.
# This is one part of a sample in which the strongest signals are shown more often than they occur.
# Key:
# Assay in all cases: glycan array binding signal (z-score within array); higher = stronger binding
# [1] = tested on: Gal3S(b1-4)[Fuc(a1-3)]Glc; details: glycan notation: IUPAC condensed, linker removed
# Method in brief: (§1)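 From the Consortium for Functional Glycomics database, 3228 arrays were curated, keeping only those whose protein sequence was available. Binding is given as a within-array Z-score averaged across arrays sharing a protein sequence and across linkers. Negative Z-scores can be read as non-binding.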
# [2] = tested on: Gal3S6S(b1-4)GlcNAc; details: glycan notation: IUPAC condensed, linker removed
# Method in brief: as §1
# [3] = tested on: Gal3S(b1-4)Glc; details: glycan notation: IUPAC condensed, linker removed
# Method in brief: as §1
# [4] = tested on: Gal6S(b1-3)GlcNAc; details: glycan notation: IUPAC condensed, linker removed
# Method in brief: as §1
# [5] = tested on: Gal3S6S(b1-4)GlcNAc6S; details: glycan notation: IUPAC condensed, linker removed
# Method in brief: as §1
# [6] = tested on: Gal4S6S(b1-4)GlcNAc; details: glycan notation: IUPAC condensed, linker removed
# Method in brief: as §1
# [7] = tested on: Gal6S(b1-4)GlcNAc; details: glycan notation: IUPAC condensed, linker removed
# Method in brief: as §1
# [8] = tested on: Gal3S(b1-4)[Fuc(a1-3)]Glc6S; details: glycan notation: IUPAC condensed, linker removed
# Method in brief: as §1
# [9] = tested on: Gal3S(b1-4)[Fuc(a1-3)]GlcNAc6S; details: glycan notation: IUPAC condensed, linker removed
# Method in brief: as §1
# [10] = tested on: Gal3S(b1-4)[Fuc(a1-3)]GlcNAc; details: glycan notation: IUPAC condensed, linker removed; mutation: R125K
# Method in brief: as §1
# Chain of Aggrecan (Rattus norvegicus), NP_071526 (chain, as listed by the source): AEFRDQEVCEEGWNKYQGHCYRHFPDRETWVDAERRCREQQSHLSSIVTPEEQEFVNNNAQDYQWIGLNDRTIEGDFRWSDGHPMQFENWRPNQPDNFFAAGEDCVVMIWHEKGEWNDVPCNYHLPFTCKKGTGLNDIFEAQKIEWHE
# Chain of PILRa (Mus musculus), Q2YSF3 (Q2YSF3 entry or part of it): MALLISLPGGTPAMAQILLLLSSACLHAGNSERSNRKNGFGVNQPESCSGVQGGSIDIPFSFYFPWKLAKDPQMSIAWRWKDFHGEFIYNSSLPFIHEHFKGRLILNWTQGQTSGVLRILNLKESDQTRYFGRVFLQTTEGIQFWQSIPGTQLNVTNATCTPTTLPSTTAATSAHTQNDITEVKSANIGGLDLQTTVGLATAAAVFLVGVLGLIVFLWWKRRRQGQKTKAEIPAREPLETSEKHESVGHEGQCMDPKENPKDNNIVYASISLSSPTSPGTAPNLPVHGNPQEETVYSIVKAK
# Chain of 6RG (Lolium perenne), B9U140 (B9U140 entry or part of it): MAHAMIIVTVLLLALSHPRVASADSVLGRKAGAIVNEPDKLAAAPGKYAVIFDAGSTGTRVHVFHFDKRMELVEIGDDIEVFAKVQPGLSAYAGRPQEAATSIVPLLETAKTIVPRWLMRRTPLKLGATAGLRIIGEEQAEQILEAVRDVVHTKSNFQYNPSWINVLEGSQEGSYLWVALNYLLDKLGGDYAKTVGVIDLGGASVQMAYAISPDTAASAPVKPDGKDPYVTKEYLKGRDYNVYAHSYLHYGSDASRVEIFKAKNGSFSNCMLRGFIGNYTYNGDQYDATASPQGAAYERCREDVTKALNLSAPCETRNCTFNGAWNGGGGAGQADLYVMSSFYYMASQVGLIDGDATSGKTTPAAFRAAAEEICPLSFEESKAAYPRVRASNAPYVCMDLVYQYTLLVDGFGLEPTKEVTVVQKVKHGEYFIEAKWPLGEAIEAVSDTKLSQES
# Chain of C3b (Homo sapiens), P01024 (P01024 23-667): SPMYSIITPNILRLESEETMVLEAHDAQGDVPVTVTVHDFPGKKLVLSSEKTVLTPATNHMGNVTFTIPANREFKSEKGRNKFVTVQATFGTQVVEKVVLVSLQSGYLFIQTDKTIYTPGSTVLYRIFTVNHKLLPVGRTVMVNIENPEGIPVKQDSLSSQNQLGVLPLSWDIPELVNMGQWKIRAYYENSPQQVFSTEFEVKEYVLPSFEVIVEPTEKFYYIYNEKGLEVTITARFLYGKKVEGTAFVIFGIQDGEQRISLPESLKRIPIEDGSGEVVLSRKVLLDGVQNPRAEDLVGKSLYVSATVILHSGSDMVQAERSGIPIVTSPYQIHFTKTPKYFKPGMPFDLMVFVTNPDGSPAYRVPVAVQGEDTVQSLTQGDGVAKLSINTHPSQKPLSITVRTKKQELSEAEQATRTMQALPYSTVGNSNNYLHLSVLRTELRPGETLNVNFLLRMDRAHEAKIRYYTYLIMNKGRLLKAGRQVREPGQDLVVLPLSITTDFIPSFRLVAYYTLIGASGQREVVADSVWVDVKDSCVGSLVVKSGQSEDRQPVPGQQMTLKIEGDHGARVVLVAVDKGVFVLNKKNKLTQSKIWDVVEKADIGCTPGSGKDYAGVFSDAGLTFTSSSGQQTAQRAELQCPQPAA
# Chain of CHT (Homo sapiens) (chain, as listed by the source): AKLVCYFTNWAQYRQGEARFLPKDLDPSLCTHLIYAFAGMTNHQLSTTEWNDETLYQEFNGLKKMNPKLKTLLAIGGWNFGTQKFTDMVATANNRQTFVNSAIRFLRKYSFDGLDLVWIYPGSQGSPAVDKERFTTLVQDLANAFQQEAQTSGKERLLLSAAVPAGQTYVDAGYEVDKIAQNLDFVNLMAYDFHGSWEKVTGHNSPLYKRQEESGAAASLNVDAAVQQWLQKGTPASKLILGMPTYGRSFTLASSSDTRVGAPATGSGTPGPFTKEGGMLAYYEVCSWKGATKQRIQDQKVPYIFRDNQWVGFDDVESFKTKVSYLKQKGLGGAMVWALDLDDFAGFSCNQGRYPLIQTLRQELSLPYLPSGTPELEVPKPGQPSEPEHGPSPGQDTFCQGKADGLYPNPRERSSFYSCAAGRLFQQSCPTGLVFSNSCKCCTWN
# Chain of CHI3L1 (Homo sapiens), P36222 (P36222 whole entry): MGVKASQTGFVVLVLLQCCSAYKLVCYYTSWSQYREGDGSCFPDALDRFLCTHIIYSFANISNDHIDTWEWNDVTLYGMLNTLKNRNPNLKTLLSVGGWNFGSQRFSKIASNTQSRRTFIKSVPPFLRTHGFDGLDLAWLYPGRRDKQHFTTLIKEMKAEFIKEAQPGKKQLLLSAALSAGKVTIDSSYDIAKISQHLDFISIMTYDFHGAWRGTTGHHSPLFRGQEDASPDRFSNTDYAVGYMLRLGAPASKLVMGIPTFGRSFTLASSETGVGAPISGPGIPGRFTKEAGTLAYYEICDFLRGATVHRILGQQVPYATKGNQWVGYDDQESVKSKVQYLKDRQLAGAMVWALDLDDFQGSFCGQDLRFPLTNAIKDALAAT
# Chain of wLAT-1A (Homo sapiens), Q01650 (Q01650 whole entry): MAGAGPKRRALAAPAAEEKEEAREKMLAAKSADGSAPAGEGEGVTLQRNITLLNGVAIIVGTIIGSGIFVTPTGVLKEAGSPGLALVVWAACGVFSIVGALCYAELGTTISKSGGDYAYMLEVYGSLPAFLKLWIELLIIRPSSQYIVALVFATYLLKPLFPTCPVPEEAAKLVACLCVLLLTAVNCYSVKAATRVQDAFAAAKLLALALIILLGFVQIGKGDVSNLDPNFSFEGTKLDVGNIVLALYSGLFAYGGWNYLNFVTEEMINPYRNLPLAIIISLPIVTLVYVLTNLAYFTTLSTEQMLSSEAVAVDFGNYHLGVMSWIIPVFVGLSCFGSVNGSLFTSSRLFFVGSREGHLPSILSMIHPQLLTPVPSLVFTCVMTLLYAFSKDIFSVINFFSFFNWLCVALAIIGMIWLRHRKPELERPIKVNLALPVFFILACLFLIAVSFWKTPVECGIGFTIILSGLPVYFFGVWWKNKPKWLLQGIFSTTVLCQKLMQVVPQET
# Chain of PILRb (Mus musculus), Q2YSF2 (Q2YSF2 entry or part of it): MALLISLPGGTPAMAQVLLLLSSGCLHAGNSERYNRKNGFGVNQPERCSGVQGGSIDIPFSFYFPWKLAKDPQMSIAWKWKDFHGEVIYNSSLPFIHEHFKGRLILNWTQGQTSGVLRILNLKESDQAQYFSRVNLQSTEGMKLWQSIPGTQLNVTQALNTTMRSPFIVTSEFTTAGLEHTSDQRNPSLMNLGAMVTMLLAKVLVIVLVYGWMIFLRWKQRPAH
# Chain of Regenerating Gene IV (Homo sapiens), Q9BYZ8 (Q9BYZ8 whole entry, looked up): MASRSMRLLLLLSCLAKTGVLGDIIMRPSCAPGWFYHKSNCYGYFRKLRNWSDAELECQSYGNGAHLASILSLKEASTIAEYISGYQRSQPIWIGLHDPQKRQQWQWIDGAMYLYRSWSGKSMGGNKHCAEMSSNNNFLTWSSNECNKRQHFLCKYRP
# Chain of SRLC (Mus musculus), Q8VIF6 (Q8VIF6 other isoform, or with tags, fused parts or gaps): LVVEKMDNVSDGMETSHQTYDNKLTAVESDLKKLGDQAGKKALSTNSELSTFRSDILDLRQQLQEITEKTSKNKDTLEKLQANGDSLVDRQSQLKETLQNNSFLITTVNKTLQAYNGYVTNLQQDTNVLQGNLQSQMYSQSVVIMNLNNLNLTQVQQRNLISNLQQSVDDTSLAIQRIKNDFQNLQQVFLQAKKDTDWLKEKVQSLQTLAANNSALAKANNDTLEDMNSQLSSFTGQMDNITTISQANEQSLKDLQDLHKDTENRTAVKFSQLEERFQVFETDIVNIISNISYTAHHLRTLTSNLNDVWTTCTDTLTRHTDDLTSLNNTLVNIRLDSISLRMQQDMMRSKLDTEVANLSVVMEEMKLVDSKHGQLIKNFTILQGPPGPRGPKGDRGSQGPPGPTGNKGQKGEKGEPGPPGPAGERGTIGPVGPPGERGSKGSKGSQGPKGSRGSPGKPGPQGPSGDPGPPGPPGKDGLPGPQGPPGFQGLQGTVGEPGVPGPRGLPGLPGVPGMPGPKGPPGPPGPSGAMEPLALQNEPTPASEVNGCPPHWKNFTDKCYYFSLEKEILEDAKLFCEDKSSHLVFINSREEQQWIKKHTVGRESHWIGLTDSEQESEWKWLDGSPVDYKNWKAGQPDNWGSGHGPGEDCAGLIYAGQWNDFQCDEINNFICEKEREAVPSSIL
substance,measurement,setting,value
"CHI3L1 (Homo sapiens), P36222",glycan array binding signal (z-score),[1],0.014
CHT (Homo sapiens),glycan array binding signal (z-score),"[2]; mutation: D138V, E140I",-0.059
"PILRa (Mus musculus), Q2YSF3",glycan array binding signal (z-score),[3],0.049
same,glycan array binding signal (z-score),[4],1.62
"6RG (Lolium perenne), B9U140",glycan array binding signal (z-score),[5],2.09
same,glycan array binding signal (z-score),[6],1.06
"C3b (Homo sapiens), P01024",glycan array binding signal (z-score),[2],-0.743
"PILRb (Mus musculus), Q2YSF2",glycan array binding signal (z-score),[1],0.773
"wLAT-1A (Homo sapiens), Q01650",glycan array binding signal (z-score),[7],3.6
"Regenerating Gene IV (Homo sapiens), Q9BYZ8",glycan array binding signal (z-score),[2],0.332
"Aggrecan (Rattus norvegicus), NP_071526",glycan array binding signal (z-score),[2],-0.034
same,glycan array binding signal (z-score),[6],-0.024
same,glycan array binding signal (z-score),[7],0.061
"Siglec-8 (Homo sapiens), Q9NYZ4",glycan array binding signal (z-score),[8],0.077
same,glycan array binding signal (z-score),[9],-0.171
same,glycan array binding signal (z-score),[10],0.148
MpAFP RI GFP (Marinomonas primoryensis),glycan array binding signal (z-score),[3],0.469
"SRLC (Mus musculus), Q8VIF6",glycan array binding signal (z-score),[5],0.13
